These results are taken from PubChem BioAssay (NCATS).

Assay [1] in a line: qHTS Assay for Identifying Gametocytocidal Compounds (AID 743244).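 Further: on the % scale 0 is the no-effect control and ±100 the full control effect; actives lower the fluorescent signal which means gametocytes are killed.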 Conditions: P. falciparum 3D7 stage III-V gametocytes, alamarBlue, 72 h; max response: active compounds read low. In outline:
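In this qHTS viability screen, late-stage 3D7 gametocytes are incubated with compound for 72 h, then with alamarBlue for 24 h; reduced resorufin fluorescence marks killing.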
A general note: Quantitative high-throughput screening tests each substance at several concentrations.

Assay [2] can be described thus: qHTS assay for measurement of the activity of small molecule inhibitors on Zika virus induced Caspase-3 activity in human iPSC derived neural progenitor cells (hNPCs) (AID 1224857). Further: % of control where 0% means no effect; nearly all actives have a fitted effect of over 65% in size. A digest of the protocol:
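In medium with heparin 2 ug/ml and cyclopamine 2 uM, hNPCs (350 cells/well) received compound for one hour and then Zika virus at 2 FFU/cell; caspase activity was measured by Caspase-Glo 3/7 luminescence 6 h post-infection.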

Assay [3] can be described thus: qHTS assay for measurement of the activity of small molecule inhibitors on Zika virus induced Caspase-3 activity in human astrocytoma cells (AID 1224859).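 Further: plate controls were ZIKV-infected untreated cells for no effect and uninfected cells for full effect.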 A digest of the protocol: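 A cell-based luminescent caspase-3/7 assay used SNB-19 cells infected with ZIKV (2 FFU/cell) for 6 h following 1 h compound pretreatment.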
The nature of assay [4]: qHTS assay to identify small molecule inhibitors of chordoma cells - UCH-1 (AID 1259355). Further: on the % scale 0 is the no-effect control and ±100 the full control effect; nearly all actives have a fitted effect of over 55% in size. In outline:
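A 48hr growth-inhibition format: each drug tested at 15 concentrations together with added auranofin, camptothecin, doxorubicin, rubitecan and topotecan, with cell viability quantified as CellTiter-Glo luminescence.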

Assay [5] is described as follows: qHTS assay to identify small molecule inhibitors of chordoma cells - UCH-2 (AID 1259356). Further: series mostly up to about 46 µM; on the % scale 0 is the no-effect control and ±100 the full control effect.
A short description of assay [6]: P-glycoprotein substrates identified in KB-8-5-11 adenocarcinoma cell line, qHTS therapeutic library screen (AID 1346987). Further: nearly all actives have a fitted effect of over 65% in size. Further: potency means the concentration at half of the fitted maximal effect. In outline: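 Compounds are pinned in dose-response onto KB-8-5-11 cells (500 cells/well, colchicine-free medium) and left 72 h at 37 degree C. CellTiter-Glo luminescence then yields AC50 values.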
Assay [7] can be described thus: NS1 protein of Zika virus - qHTS assay to identify small molecule inhibitors in human HEK 293 cells (AID 1347053).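 Further: series mostly up to about 46 µM; plate controls were infected untreated cells for no effect and uninfected cells for full effect; nearly all actives have a fitted effect of over 55% in size.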 A digest of the protocol:
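Read-out is a two-antibody TR-FRET for ZIKV NS1, normalized between uninfected cells and infected cells. Compound added 1 h before MR766 infection at MOI 0.5; human HEK 293 cells incubated 24 h, 37 C.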

A short description of assay [8]: qHTS assay for cell viability of HEK293 cells (AID 743288). Further: on the % scale 0 is the no-effect control and ±100 the full control effect; nearly all actives have a fitted effect of over 50% in size. Conditions: ATP luminescence (CellTiter-Glo), 18 h, active compounds read low. A digest of the protocol: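 Viable-cell counts were inferred from luciferase-based ATP content in HEK293 cells seeded at 2,000/well, pre-incubated ≥5 h, then dosed with DMSO-solubilised compounds for 18 h at 37 C.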
The nature of assay [9]: qHTS assay for cell viability of the p53RE-bla HCT-116 cell line (AID 743292). Further: on the % scale 0 is the no-effect control and ±100 the full control effect; nearly all actives have a fitted effect of over 55% in size. A digest of the protocol: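 In this qHTS counter-screen, metabolically competent p53RE-bla HCT-116 cells were counted via their ATP content. Compounds were applied for 16 h at 37 C and luciferase-coupled luminescence was measured.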

Where “and” joins values, the source holds several entries; their conditions need not be identical. Equal values may be shown once. A number with no mark means an inactive call. Inconclusive results are not listed. Calls of active or inactive are those of the source. The call rests on the fitted dose curve; in most records, active means well fitted curve in the direction sought with a large enough effect; inconclusive means small, poorly fitted or top-dose-only effect, or another doubt; inactive means no such curve, though single readings can be large; an effect the other way counts as inactive or inconclusive.

For the compound `FC(F)(F)C(F)(F)C(F)(F)C(F)(F)C(F)(F)C(F)(F)C(F)(F)C(F)(F)Br`, the max response in assay [1] was 5.68%. In addition, the Potency entry in assay [2], in assay [4], in assay [5], in assay [6] and in assay [7] was “inactive” each time. Besides, in assay [3], the result was inactive.
On to `O=C1C(O)=C(O)C(=O)C(O)=C1O`, for which the max response in [1] is -3.08%. In addition, the Potency result in assay [2], in assay [4], in [5], in assay [6] and in assay [7] was “inactive” in each case. The compound was called inactive in [3].
As to `Cc1cc(-c2ccccc2)nnc1NCCN1CCOCC1`, the max response in assay [1] was -0.774% and -9.14%. For the same compound, the Potency result in [2], in [4], in assay [5], in [6] and in assay [7] was “inactive” each time. Besides, the compound was called inactive in assay [3].
For the compound `CC(=O)N[C@@H](CCC(=O)O)C(=O)O`, the max response in assay [1] was -0.648%. In addition, the Potency entry in [2], in [4], in assay [5], in assay [6] and in assay [7] was “inactive” in each case. Moreover, the call in assay [3] was inactive.
Turning to `CC1=C(C(=O)O)N2C(=O)[C@@H](NC(=O)[C@H](N)c3ccccc3)[C@H]2SC1`, the max response in assay [1] was 2.91%. Besides, the Potency result in [2], in assay [4], in assay [5], in assay [6] and in assay [7] was “inactive” each time. Also, in assay [3], the result was inactive.
Turning to `CN1CCN(c2c(F)cc3c(=O)c(C(=O)O)cn4c3c2SCC4)CC1`, the max response in assay [1] is 9.27%. For the same compound, the Potency result in [2], in [4], in assay [5], in assay [6] and in assay [7] was “inactive” each time. Moreover, the call in assay [3] was inactive.
In the case of `COc1ccc(S(=O)(=O)N2c3ccc(Cl)cc3[C@@](O)(c3ccccc3Cl)[C@H]2C(=O)N2CCC[C@@H]2C(N)=O)cc1OC`, in assay [1], the max response was 20.2%. The Potency result in assay [2], in assay [4], in [5], in assay [6] and in [7] was “inactive” in each case. Further, the compound was called inactive in [3].
Turning to `Cc1c[nH]c2ccccc12`, in [1], the max response is 0.215%. In addition, the Potency entry in [2], in [4], in assay [5], in [6] and in assay [7] was “inactive” throughout. Moreover, the result in [3] was inactive.
Regarding `CN(C)CCC[C@@]1(c2ccc(F)cc2)OCc2cc(C#N)ccc21`, the max response in assay [1] was -8.84%. Besides, the Potency entry in [2], in [4], in assay [5], in assay [6] and in [7] was “inactive” each time. Besides, the outcome in assay [3] was inactive.
For `Cc1cn([C@H]2C[C@H](F)[C@@H](CO)O2)c(=O)[nH]c1=O`, the max response in assay [1] was -5.75%. For the same compound, the Potency entry in [2], in [4], in [5], in [6] and in assay [7] was “inactive” throughout. Moreover, in assay [3], the compound was classed as inactive.
With `OCCOCCN1CCN(C2=Nc3ccccc3Sc3ccccc32)CC1`, the max response in assay [1] is -0.0618%. Besides, the Potency entry in assay [2], in [4], in assay [5], in [6] and in [7] was “inactive” throughout. Moreover, the compound was classed as inactive in assay [3].
With `OC[C@H]1O[C@@H]2O[C@H]3[C@H](O)[C@@H](O)[C@@H](O[C@H]4[C@H](O)[C@@H](O)[C@@H](O[C@H]5[C@H](O)[C@@H](O)[C@@H](O[C@H]6[C@H](O)[C@@H](O)[C@@H](O[C@H]7[C@H](O)[C@@H](O)[C@@H](O[C@H]8[C@H](O)[C@@H](O)[C@@H](O[C@H]1[C@H](O)[C@H]2O)O[C@@H]8CO)O[C@@H]7CO)O[C@@H]6CO)O[C@@H]5CO)O[C@@H]4CO)O[C@@H]3CO`, the values for the max response in assay [1] and in assay [8] were 2.64% and -3.67%, respectively. Further, the result in assay [9] and in assay [3] was inactive. Further, the Potency result in [2], in [4], in assay [5], in [6] and in assay [7] was “inactive” each time.
`CC(=O)OCC(=O)[C@H]1CC[C@H]2[C@@H]3CCC4=CC(=O)CC[C@]4(C)[C@H]3CC[C@]12C`: the max response in [1] is -7.41%. Moreover, the Potency entry in assay [2], in assay [4], in [5] and in [7] was “inactive” throughout. Also, the call in assay [3] was inactive. Moreover, the Potency in assay [6] was 7.31 µM (active).
